# Screens (PubChem BioAssay)
# UHRF1 binding – UHRF1 methyl-DNA binding inhibition | Q96T88 | UHRF1 binding to methylated oligo, TR-FRET | inhibition, % at 4.4 µM | actives 0.75% (n = 370,000) | AID 687016; in the data active means inhibition above about 21%;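 further: UHRF1 SRA domain binding a hemimethylated CpG hairpin DNA probe; 0% = median of test compound wells and 100% = reference inhibitor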
# Neddylation inh – blocks human cullin neddylation; P61081+Q13564; TR-FRET cullin neddylation, biochemical; calls only at 25 µM; actives 0.58% (n = 360,000); AID 651699; in the data active means inhibition above about 36%
# UBC13 inh – human UBC13 polyubiquitination inhibition; P61088; UBC13 polyubiquitin chain formation, TR-FRET; inhibition, % at 20 µM; actives 0.47% (n = 330,000); AID 485273; in the data active means inhibition above about 45%, passing the limit was not always enough; inconclusive means no clear call, values can overlap the other calls
# MBD2 inh – MBD2-methylated oligo binding inhibition | AID 686964 | inhibition, % at 4.4 µM | actives 0.31% (n = 370,000) | TR-FRET, MBD2 binding to methylated oligonucleotide; in the data active means inhibition above about 13%
# Casp3 counter – inhibits human caspase-3 in UBC13 counter-screen; shares compounds with UBC13 inh; Recombinant caspase-3, Caspase-Glo 3/7 luminescence, 60 min; inhibition, % at 20 µM; actives 4% (n = 1,400);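 active means mean inhibition across replicates above about 26%, limit read from the data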;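 further: plate controls were DMSO with caspase-3 for no effect and DMSO wells lacking enzyme for full effect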
# UBC13 confirm – human UBC13 polyubiquitin inhibition, confirmed. inhibition, % at 10 µM. actives 68% (n = 1,400). shares compounds with UBC13 inh. UBC13 polyubiquitination, TR-FRET, biochemical; in the data active means inhibition above about 45%; inconclusive means no clear call, values can overlap the other calls
# An asterisk follows results filed as active; i = inactive; ? = inconclusive; . = not tested or not shown. Most compounds without a hit are left out; they make up all but 1.8% or so of the library.
SMILES,UHRF1 binding,Neddylation inh,UBC13 inh,MBD2 inh,Casp3 counter,UBC13 confirm
CN(C)CCCNC(=O)C(=O)NCC1OCCN1S(=O)(=O)c1cccs1 (centres undefined),-1,i,46*,1,4,33
COc1ccc(-c2cc(C(=O)N3CCN(c4ncccn4)CC3)c3ccccc3n2)c(OC)c1,4,i,-10,4,.,.
Cc1ccc(/C=N/NC(=O)c2nnn(-c3nonc3N)c2CN(C)c2ccccc2)s1,-2,i,-27,-2,.,.
Cn1c(SCC(=O)NCc2ccc(F)cc2)ncc(C(=O)Nc2ccccc2)c1=O,3,i,60*,-1,87*,53*
Nc1nc(N)nc(-c2cc(C(F)(F)F)ccc2Cl)n1,-1,i,51*,-2,0,-1
COC(=O)c1cc2c(c3c4ccccc4n(S(=O)(=O)c4ccc(OC)cc4)c13)C(=O)N(Cc1ccccc1OC)C2,1,.,.,2,.,.
C#CCOCCOCCOCCNc1nc(N2CCOCC2)nc(N2CCN(C(=O)[C@H](CCCCN)n3cc(CCC(=O)O)nn3)CC2)n1,15,i,.,11,.,.
NC1=NC[C@@H](Cc2ccc(O)cc2)N1CCc1cccc(F)c1,-2,i,8,-4,.,.
Cn1cncc1C#Cc1c(-c2ccc(S(C)(=O)=O)cc2)sc2ccccc12,-2,.,69*,-3,-5,50*
Cc1ccc(Cn2cc(C(=O)c3ccc(F)cc3)c(=O)c3cc4c(cc32)OCCO4)cc1,-4,i,45*,-3,-1,?
COc1cc2c(C(F)(F)F)c(-c3ccc(C#N)cc3)oc(=O)c2cc1OC,-1,i,13,-6,.,.
CC1CC(C)(C)NC(=S)N1CCC(=O)N1CCN(c2ccccc2)CC1 (centres undefined),-1,i,-24,0,.,.
CC(=O)Nc1ccc(NC(=O)C2CC(=O)N(Cc3ccco3)C2)cc1 (centres undefined),0,i,-4,-1,.,.
CC(=O)Nc1ccc(NC(=O)CSc2ncc(C(=O)Nc3ccc(F)cc3)c(=O)n2C)cc1,0,i,71*,2,98*,62*
CCc1ccccc1OCC(=O)OCC(=O)Nc1cc(C)on1,-1,i,48*,1,6,16
COc1ccccc1-c1cc(-c2ccc(O)cc2)nc(N)c1C#N,-1,.,24,-1,.,.
COC(=O)c1c(NC(=O)C(=O)N2CCCC2)sc2c1CC(C)(C)OC2,-2,i,48*,-5,-3,100*
O=C(O)/C(=C\c1ccc(-c2ccc(F)cc2)o1)c1ccccc1,2,i,.,3,.,.
C#CCOCCOCCOCCNc1nc(N2CCN(C(=O)[C@H](CCCCN)n3cc([C@@H](N)C(C)CC)nn3)CC2)nc(N2CCN(C(=O)[C@H](Cc3cc4ccccc4[nH]3)n3cc([C@@H](N)C(C)CC)nn3)CC2)n1 (some centres undefined),.,i,111*,.,-2,114*
COc1cc2c(cc1OC)C(NC(=O)C(F)(F)F)C/C2=N\O (centres undefined),-4,i,3,3,.,.
COc1ccc(NC(=O)CCc2ccc(OC)c(OC)c2)cn1,-4,i,0,1,.,.
c1ccc(C2(CN3CCNC[C@H]3Cc3cccc4ccccc34)CC2)cc1,4,i,59*,-3,2,48*
NC1=NC[C@@H](Cc2ccc(O)cc2)N1CCc1cc(C(F)(F)F)cc(C(F)(F)F)c1,-1,i,64*,-1,-4,36
CC1CCN(C(=O)c2ccc3c(c2NCCO)C(=O)c2ccccc2C3=O)CC1,-20,i,-363,-27,.,.
O/N=C/c1cn(-c2ccccc2)nc1-c1ccc2c(c1)OCCO2,0,i,46*,-1,-2,48*
SMILES,UHRF1 binding,Neddylation inh,UBC13 inh,MBD2 inh,Casp3 counter,UBC13 confirm
COc1ccc(-c2cccc([C@H]3[C@@H]4C=CC[C@@H](C)[C@@H]4C(=O)N3Cc3ccccc3)c2)cc1,1,i,.,-4,.,.
Cc1ccc(S(=O)(=O)n2cc(C=O)c3ccccc32)cc1,-2,i,83*,-6,5,85*
CCc1nccn1CCC(=O)N1CCCC(N2CCN(c3cccc(Cl)c3)CC2)C1 (centres undefined),0,i,-5,-1,.,.
CCOC(=O)COc1c(/C=N\OC)cc(Cl)cc1OC,5,i,1,2,.,.
Cc1ccc(CCNC(=O)C2CCC(CNc3c(N4CCCC4)c(=O)c3=O)CC2)cc1 (centres undefined),6,i,-5,1,.,.
CCC[C@@H](CN1CCC[C@H]1CN1C(N)=NC[C@H]1CC(C)C)N1C[C@@H]([C@H](C)CC)N(CCc2ccc(Cl)c(Cl)c2)C1=N,1,i,82*,6,-4,80*
C[C@@H]1O[C@@H](Oc2c(-c3cc(O)c(O)c(O)c3)oc3cc(O)cc(O)c3c2=O)[C@H](O)[C@H](O)[C@H]1O,5,i,50*,-4,-5,17
COc1ccc(-c2noc(CCC(=O)NCCCN3CCC(Cc4ccccc4)CC3)n2)cc1,9,i,90*,8,-1,106*
COc1ccc(-c2c(-c3cc(OC)cc(OC)c3)n(C)c3ccc(Br)cc23)cc1,-2,i,48*,-7,2,42
C[C@]12CCC3C(CC[C@H]4CCCC[C@]34C)C1CC[C@@]2(O)CNCCO (some centres undefined),0,i,64*,-2,-2,33
CCCCNC(=O)NNC(=O)C1CC1(c1ccccc1)c1ccccc1 (centres undefined),-3,i,-2,-10,.,.
COc1cc(OC)c2ccc(=O)oc2c1C(CCN1CCCC(C)C1)c1ccc2c(c1)OCO2 (centres undefined),-5,i,11,-6,.,.
CCCCCc1cc(=O)oc2c(C(CCN3CCCCC3)c3ccc(OC)cc3)c(OC)cc(OC)c12 (centres undefined),0,.,84*,0,-1,63*
Clc1cccc(CN2CCc3c([nH]c4ccccc34)C2)c1Cl,-3,i,1,0,.,.
CCN(C(=O)CSc1nnnn1C)c1c(N)n(Cc2ccccc2)c(=O)[nH]c1=O,1,i,-1,-7,.,.
Cc1cc(C)cc(OCC(=O)NNC(=S)NC(=O)C2CC2)c1,-5,i,83*,-1,4,104*
